Sampled rows, rich in hits. Any-hit rate of the full collection: about 4.7%.
HSP90 inh: HSP90 inhibitors, primary screen, cell lysate, luminescence | Rabbit reticulocyte lysate, luciferase refolding luminescence, 3 h | inhibition, % at 5.6 µM | hit rate 0.91% among 290,000;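 active = inhibition above the screen-wide mean plus 3 SD, computed separately per campaign, cut at about 16% in these data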;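 also: inhibitors lower the luminescence because luciferase stays unfolded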
HSF1 inh: HSF1 inhibitors in luciferase reporter cells, primary screen, cell-based, NIH3T3, luminescence | NIH3T3-HGL HSE-luciferase, MG132-induced, luminescence 8 h; hits give low values | activity change, negative = inhibition, % at 7.5 µM (by protocol) | hit rate 0.77% among 300,000 | AID 2098, 2009;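 active = more than half of replicate wells show activity change below -50%, luminescence cut by over half; inconclusive = some wells, but at most half, below -50%; inactive = no replicate well below -50%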;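 also: luciferase reports HSF-1 transcriptional activity via heat shock element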
EBV LMP1 NFkB: EBV LMP1-driven NF-kappaB luciferase reporter inhibitors, primary screen, cell-based, luminescence, single point; LMP1-induced NF-kappaB luciferase reporter cells; inhibition, % at 12.5 µM; hit rate 0.69% among 350,000; AID 504558, 2011; in the data active = inhibition above about 41%; inconclusive = no clear call, values can overlap the other calls
TWEAK-Fn14 inh: inhibitors of TWEAK-Fn14 signaling, primary screen, luciferase reporter cells, uHTS; inhibition, % at 10 µM; hit rate 2% among 360,000; TWEAK-stimulated Fn14 reporter cells, luciferase luminescence, 8 h; in the data active = inhibition above about 50%
HSF1 activator: HSF-1 activators, primary screen, NIH3T3-HGL cells, MG132 stress, luminescence, single point. hit rate 1.7% among 300,000. activation, % at 9 µM. NIH3T3-HGL HSF-1 luciferase reporter, 8 h; 100% = twice DMSO control signal;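 active = mean replicate activation of at least 50% with a set share of replicates each reaching 50%; inconclusive = only one of those two conditions met; inactive = mean below 50% and too few replicates reaching it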
TROY NFkB inh: inhibitors of TROY-driven NF-kB signaling, primary screen, Q293 LMP1-TROYcd cells, NF-kB luciferase, uHTS; Q293 LMP1-TROYcd NF-kB luciferase reporter, 4 h; hit rate 0.98% among 360,000; inhibition, % at 10 µM;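 active = compounds whose plate-normalised and pattern-corrected inhibition of the luciferase reporter signal at the single screening dose is 50% or more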
Large screens that a line does not name were inactive.

CCOc1ccccc1/C=C/c1onc(C)c1S(=O)(=O)N1CCC(C(=O)NC(C)(C)C)CC1	HSF1 inh -83 (no result: EBV LMP1 NFkB)
COc1ccc(OC)c(S(=O)(=O)Nc2ccccc2O)c1	HSF1 activator 90 (no result: HSP90 inh)
COC(=O)[C@]12CCCCC=C1N(Cc1ccco1)C(=O)[C@H](CC(=O)N1CCOCC1)C2	none (no result: HSP90 inh, HSF1 inh, EBV LMP1 NFkB, HSF1 activator)
O=C(Nc1ccccc1[N+](=O)[O-])OCC=Cc1ccccc1	none (no result: HSP90 inh, HSF1 inh, HSF1 activator)
COc1ccc(C(NC(=O)c2c(F)c(F)c(F)c(F)c2F)c2ccccc2)cc1 (stereo not given)	HSF1 activator 53, TROY NFkB inh 69
Cc1ccc(C(=O)OC2OC(=O)C(Cl)=C2N2CCOCC2)cc1 (stereo not given)	TWEAK-Fn14 inh 58
CCOc1cc(C(=O)N/N=C/C(Br)=C/c2ccccc2)cc(OCC)c1OCC	HSF1 activator 87
CN(C)c1ccc(N/C=C/C(=O)c2ccco2)cc1	TWEAK-Fn14 inh 86.3
COc1ccc(C2CC(=O)C3=C(C2)Nc2ncnn2C3c2ccccc2)cc1 (stereo not given)	HSF1 activator 81
COc1cccc(Cn2cccc(NC(=O)Nc3ccccc3C)c2=O)c1	none
CCOC(=O)C1(C)CCN1C(=O)c1cccs1 (stereo not given)	none (no result: HSP90 inh, HSF1 inh, EBV LMP1 NFkB, HSF1 activator)
CCOc1ccc(NC(=O)CN2C(=O)/C(=C3\SC(=S)N(C4CCS(=O)(=O)C4)C3=O)c3ccccc32)cc1 (stereo not given)	HSP90 inh 20 (no result: HSF1 inh, HSF1 activator)
Cc1c(Cl)cccc1NC(=O)Nc1c(C)n(C)n(-c2ccccc2)c1=O	none
Cc1c(C(=O)NCc2ccc3c(c2)OCO3)oc2ccc(S(=O)(=O)N3CCCCCC3)cc12	none
O=C(/C=C/c1ccc([N+](=O)[O-])cc1)Nc1ncc([N+](=O)[O-])s1	TWEAK-Fn14 inh 66 (no result: HSF1 inh, HSF1 activator)
COc1ccc(Nc2nc(-c3sc(NC(C)=O)nc3C)cs2)cc1	none (no result: EBV LMP1 NFkB, TWEAK-Fn14 inh, TROY NFkB inh)
CCC(=O)N(C)C[C@H]1Oc2ncc(C#Cc3cccnc3)cc2C(=O)N([C@@H](C)CO)C[C@@H]1C	none (no result: HSP90 inh, HSF1 inh, HSF1 activator)
Cn1c(=O)cc(OCC(=O)NC2CCCCC2)c2ccccc21	none
CC(=O)c1ccc(N=Nc2ccc(C)cc2)cc1	TWEAK-Fn14 inh 68, TROY NFkB inh 61
NC(=O)c1ccsc1NC(=O)COC(=O)Cc1c[nH]c2ccccc12	none (no result: HSP90 inh)
COc1ccc(C(=O)N/C(=C\c2ccc(Cl)cc2)C(=O)NCc2ccncc2)cc1	none (no result: HSP90 inh, HSF1 inh, HSF1 activator)
CCn1c(SCC(=O)NCCc2ccccc2)nnc1-c1ccco1	none
C=Cc1ccc(CC2(C)C(=O)Nc3ccc(Cl)cc32)cc1 (stereo not given)	none (no result: HSP90 inh, HSF1 inh, EBV LMP1 NFkB, HSF1 activator)
Cn1/c(=N/NC(=O)c2ccccc2Br)sc2ccccc21	EBV LMP1 NFkB 49
O=C(C#Cc1ccccc1)c1ccco1	HSF1 inh -96, TWEAK-Fn14 inh 94, TROY NFkB inh 58
CC1(c2nnnn2-c2ccc3c(c2)OCCO3)CCC(=O)N1CCc1ccccc1F (stereo not given)	TWEAK-Fn14 inh 68 (no result: HSP90 inh, HSF1 inh, EBV LMP1 NFkB, HSF1 activator)
C=CCC[C@H](Cc1ccc(F)cc1)C(=O)OC[C@@H](Cc1c[nH]c2ccccc12)NC(=O)[C@H](CC=C)CC(=O)N(CCO)Cc1ccccc1	TWEAK-Fn14 inh 89 (no result: HSP90 inh, HSF1 inh, HSF1 activator)
CCOc1ccc(C(=O)N[C@H](C(=O)N2CCN(c3ncccn3)CC2)C(C)C)cc1	none (no result: HSP90 inh, HSF1 inh, HSF1 activator)
CCN(CC)C(=O)c1cccc(-c2csc(C(NC(C)=O)c3cccc(OC)c3)n2)c1 (stereo not given)	none (no result: HSP90 inh, HSF1 inh, EBV LMP1 NFkB, HSF1 activator)
S=c1[nH]cc(-c2ccccc2)n1-c1ccccc1Cl	HSF1 activator 57
COc1cccc(CN(C)C(=O)CNC(=O)c2cccs2)c1OC	none (no result: HSP90 inh)
COc1cccc(CN(C)C(=O)c2ccc(COc3ccc(Cl)cc3)cc2)c1OC	HSF1 activator 55
COc1ccc(CCNC(=O)CSc2ccc(-c3ccco3)nn2)cc1	HSF1 inh -69
COc1cc(/C=C2\CCc3ccccc3C2=O)cc(OC)c1OC	none
CC(=O)Nc1ccc(C(=O)OCCc2ccccc2)cc1	HSF1 activator 56
COc1ccc(NC(=O)/C(Cl)=C(/Cl)S(=O)Cc2ccccc2)cn1 (stereo not given)	HSF1 inh -93, EBV LMP1 NFkB 83, TWEAK-Fn14 inh 98, TROY NFkB inh 63
Nc1ccc2nc(-c3ccccn3)[nH]c2c1	HSF1 inh -57
CC1C(=O)C(C)C(c2cc(Br)ccc2O)NC1c1cc(Br)ccc1O (stereo not given)	TROY NFkB inh 63 (no result: HSP90 inh, HSF1 inh, HSF1 activator)
COc1ccc(C(O)c2ncc(-c3ccc4ccccc4c3)[nH]2)cc1F (stereo not given)	none (no result: HSP90 inh, HSF1 inh, EBV LMP1 NFkB, HSF1 activator)
Cc1ccc2c(c1)N(CC(=O)O)C(=O)CO2	HSF1 inh -80
O=C1NC[C@@H](CCCCN2CCN(CCC3CCCCC3)C(=O)C2=O)N(CC2CCCCC2)C1=O	none (no result: HSP90 inh, HSF1 inh, EBV LMP1 NFkB, HSF1 activator)
Cc1nc(-c2ccc(C(=O)Nc3cccc(Br)c3)cc2)cs1	TWEAK-Fn14 inh 66, HSF1 activator 56
CCOC(=O)c1sc(NC(=O)c2cc(-c3ccccc3C)nc3ccccc23)c(C#N)c1C	TWEAK-Fn14 inh 63.2, TROY NFkB inh 68.5
CCC(C)c1ccc(NC(=O)COC(=O)CCNC(=O)c2ccco2)cc1 (stereo not given)	none (no result: HSP90 inh, HSF1 inh, HSF1 activator)
Nc1cccc(/C=C/c2ccncc2)c1	HSF1 activator 54.4
CCOC(=O)c1ccc(NC(=O)c2nc[nH]c2C(=O)NC[C@@H](C)O)cc1	none (no result: HSP90 inh, HSF1 inh, HSF1 activator)
CCc1n[nH]c(=S)n1/N=C/c1ccc2c(c1)OCO2	none
CCCCCn1c2c(c(=N)c3ccccc31)CCC2	none
NC(=O)c1ccsc1NC(=O)CSc1ccccc1F	HSF1 activator 58
CCOC(=O)c1c(NC(=O)CSc2nc3ccccc3o2)sc(C)c1C	HSF1 activator 144
CCOC(=O)c1c(C)c(C(=O)NCCc2ccccc2)c(C)n1C	HSF1 activator 77.3
O=C(Cc1ccc(Cl)cc1)N1CCc2ccccc2C1	HSF1 activator 59 (no result: HSP90 inh)
Cc1cc(NC(=S)N(Cc2ccc(Br)cc2)Cc2ccc(C(=O)O)cc2)ccc1Cl	HSF1 activator 58
O=C(Nc1ccc2ccccc2c1)c1onc2c1CCCC2	TWEAK-Fn14 inh 57
O=C(Nc1ccc2nc(-c3ccco3)c(-c3ccco3)nc2c1)NC1CC1	TWEAK-Fn14 inh 73
O=C1NC[C@@H](CCCCN2CCN(CC3CCCCC3)C(=O)C2=O)N(CCC2CCCCC2)C1=O	none (no result: HSP90 inh, HSF1 inh, EBV LMP1 NFkB, HSF1 activator)
Cc1ccc2[nH]c(O)c(N=Nc3ccccc3C)c2c1	HSF1 inh -63
CC(C)N1CCC1(C)C(=O)Nc1ccccc1OC(F)F (stereo not given)	none (no result: HSP90 inh, HSF1 inh, EBV LMP1 NFkB, HSF1 activator)
Cc1cc(N=Nc2ccc(Cl)cc2)cc(CN2CCCC2)c1O	HSF1 inh -60
Cc1ccc(OCCn2cnc3ccccc3c2=O)c([N+](=O)[O-])c1	HSF1 activator 58
O=C(CSc1nc2ccccc2c(=O)n1CC1CCCO1)NCC1CCCO1 (stereo not given)	none
CC(C)(C)NC(=O)c1ccc2c(c1)N(CC(=O)N1CCCC1)C(=O)C(C)(C)O2	none
CC(=O)c1ccc(OC2(C)CCN(CCOc3ccc(C)cc3)C2)cc1 (stereo not given)	none (no result: HSP90 inh, HSF1 inh, EBV LMP1 NFkB, HSF1 activator)
